Values joined by “and” are separate entries in the source; they are usually repeats but may differ in a detail not shown here. Equal entries are not always repeated. A structure can be active in one record and inactive in another. Active and inactive are the calls of the source. Entries that show only a call come without a potency. Calls follow the shape of the dose curve; as a rule, active = well fitted activation curve with a large enough effect in the repeat runs; inconclusive = weak or mixed curves; inactive = flat fitted curve, though single readings scatter.

In PubChem BioAssay (Tox21) one finds Potency data, which are given here for 40 compounds.
Potency is read from the fitted curve at half-maximal effect.

The nature of this assay: A CellTox Green Cytotoxicity Assay to monitor cytotoxicity in HEK293 cells - 0 hour (AID 1224869). Also: nearly all actives have a fitted effect of over 50% in size. The settings on record: CellTox Green fluorescence; series mostly up to 76.8 µM. The source says: National Center for Advancing Translational Sciences [NCATS]
NIH Chemical Genomics Center [NCGC]
U.S. Environmental Protection Agency [EPA]
National Institutes of Environmental Health Sciences [NIEHS]
National Toxicology Program [NTP]
Cell-based models are critical for drug discovery. Determining the natural cytotoxic effects resulting from test compounds is an essential research activity. A CellTox Green Cytotoxicity Assay to monitor cytotoxicity in real time of continues cell culture during 40 hours of the compound treatment was used to screen Tox21 10K library compounds in Hek293 cells. CellTox Green Cytotoxicity Assay is a nonlytic, homogeneous, biofluorescent method to measure cytotoxicity in cell culture after experimental manipulation. The assay system uses a proprietary asymmetric cyanine dye that is excluded from viable cells but preferentially stains the dead cell's DNA. […] Viable cells produce no appreciable increases in fluorescence. Therefore, the fluorescence signal produced by the binding interaction with dead cell DNA is proportional to cytotoxicity.
The mixture of Hek293 cell suspension and reagents were dispensed at 600cells/6 ul/well in 1536-well tissue culture treated black solid bottom plates using a Multidrop dispenser. After the assay plates were incubated at a 37 C/5% CO2 incubator for 5 hours, 23 nL of compounds dissolved in DMSO, positive and negative controls was transferred to the assay plate by a pintool work station. The plates were incubated at 37 C for 40 hours. The fluorescence intensity were measured at 0h, 8h, 16h, 24h, 32h and 40h time points using ViewLux plate reader during compound treatment.
Consider `CCCCSP(=O)(SCCCC)SCCCC`, for which the Potency entry is “inactive”. With `O=S(=O)(O)C(F)(F)C(F)(F)C(F)(F)C(F)(F)C(F)(F)C(F)(F)C(F)(F)C(F)(F)F` the entry was “inactive”. With `CNC(=O)Oc1cccc2c1OC(C)(C)C2` the entry was “inactive”; with `CCOS(=O)(=O)OCC`, “inactive”; with `CCCCOC(=O)COC(=O)c1ccccc1C(=O)OCCCC`, “inactive”. The value for `C=CC(Cl)CCl` (stereo not given) was “inactive”. Regarding `CC(C)(c1ccc(OCC2CO2)cc1)c1ccc(OCC2CO2)cc1` (stereo not given), the Potency result was “inactive”. With `CC(C)=CC1C(C(=O)OCc2cccc(Oc3ccccc3)c2)C1(C)C` (stereo not given) the entry was “inactive”. In the case of `COP(=S)(OC)SCn1nnc2ccccc2c1=O`, the Potency result was “inactive”. With `N#Cc1c(Cl)c(Cl)c(Cl)c(C#N)c1Cl` the entry was “inactive”; with `CN(C)c1nc(=O)n(C2CCCCC2)c(=O)n1C`, “inactive”; with `Clc1cccc(C(Cl)(Cl)Cl)n1`, “inactive”.

Turning to `OCCOCCO`, the Potency result is “inactive”.

Consider `O=P(OCCCl)(OCCCl)OCCCl`, for which the Potency entry was “inactive”. As to `Oc1ccc(Cl)cc1Cc1ccccc1`, the Potency result was “inactive”. The value for `CC(C)(c1ccccc1)c1ccc(O)c(C(C)(C)c2ccccc2)c1` was “inactive”; that for `COP(=O)(NC(C)=O)SC` (stereo not given) was “inactive”; that for `C[C@]12CC[C@H]3[C@@H](CCC4=CC(=O)CC[C@@H]43)[C@@H]1CC[C@@H]2O` was “inactive”. Take `CC(C)COC(=O)c1ccccc1C(=O)OCC(C)C`: the Potency entry was “inactive”.

Consider `CCCCCCCCCCCCCl`, for which the Potency result is “inactive and 24.5 µM (active)”. With `COP(=S)(OC)Oc1ccc(S(=O)(=O)N(C)C)cc1` the entry was “inactive”; with `ClCc1ccccn1`, “inactive”; with `Cc1ccc([N+](=O)[O-])cc1`, “inactive”.

For the compound `CN(C)c1ccccc1`, the Potency entry is “inactive”.

Consider `COc1ccc(CO)cc1`, for which the Potency entry was “inactive”. The value for `COc1ccc(O)c(C(C)(C)C)c1` was “inactive”; that for `Clc1cccc(Cl)c1` was “inactive”. For `Cc1cc(Cl)ccc1N=CN(C)C`, the Potency result is “inactive”.

In the case of `COc1ccc(C=O)cc1OC`, the Potency entry was “inactive”. With `C[C@]12CCC(=O)C=C1CC[C@@H]1[C@@H]2CC[C@@]2(C)[C@H]1CC[C@]2(C)O` the figure was 44 µM (active) and inactive. The value for `Cl` was “inactive”; that for `Nc1ccc([N+](=O)[O-])cc1N` was “inactive”; that for `CCN(CC)C(=O)C(C)Oc1cccc2ccccc12` (stereo not given) was “inactive”. As to `[Cl-].[Cl-].[Cl-].[Fe+3]`, the Potency entry was “inactive”. With `CC1CC(=O)O1` (stereo not given) the entry was “inactive”; with `CC(C)(c1ccccc1)c1ccc(O)cc1`, “inactive”; with `CCC[CH2][Sn]([Cl])([CH2]CCC)[CH2]CCC`, “inactive”.

`CC(C)=CC1C(C(=O)OCN2C(=O)C3=C(CCCC3)C2=O)C1(C)C` (stereo not given): the Potency entry is “inactive”. For `N#CCCCCC#N`, the Potency result was “inactive”. The value for `CCCCCCCCCC(CC)c1ccc(S(=O)(=O)O)cc1` (stereo not given) was “inactive”.
